Compound activity: PubChem, several laboratories
Shown are actives, neighbours in structure and some others; about 3.1% of the full set was active somewhere.
TROY NFkB inh – blocks TROY-dependent signaling in reporter cells; Q293 LMP1-TROYcd NF-kB luciferase reporter, 4 h; inhibition, % at 10 µM; 360,000 tested, 0.98% active;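 active = compounds whose plate-normalised and pattern-corrected inhibition of the luciferase reporter signal at the single screening dose is 50% or more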
PAX8 inh HTS – lowers PAX8-driven luciferase in RMG-I cells; RMG-I TPO-luciferase reporter, SteadyGlo, 24 h; 360,000 tested, 1.2% active; inhibition, % at 12.6 µM;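 active = mean replicate inhibition at least 60% with every replicate also reaching 60%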;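 note: luciferase light reporting Pax8 driven TPO promoter activity; plate controls were median of neutral control wells for no effect and mitoxantrone controls for full effect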
EWS-Fli block – EWS/Fli transcriptional activity inhibition. A673 NR0B1-luciferase reporter, viability-normalised. inhibition, % at 12.6 µM. 350,000 tested, 0.67% active. AID 651661;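 active = mean inhibition of at least 50% after viability correction, with every replicate also passing that limit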;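 note: firefly luciferase signal divided by Alamar Blue viability fluorescence both relative to DMSO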
LGR2 inh – Drosophila LGR2 receptor signaling inhibition | HEK293 LGR2, CRE-luciferase, bursicon-stimulated, 4 h | inhibition, % at 9.99 µM | 380,000 tested, 0.35% active | AID 720647;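 active = drop in luminescence signal, shown as inhibition above about 50% in the replicate tests, limit read from the data, passing the limit was not always enough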;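 note: agonist challenge used bursicon conditioned medium at about half maximal strength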
TWEAK-Fn14 inh – blocks TWEAK-Fn14 interaction in a reporter cell assay. TWEAK-stimulated Fn14 reporter cells, luciferase luminescence, 8 h. inhibition, % at 10 µM. 360,000 tested, 2% active. AID 1159606; in the data active = inhibition above about 50%
EBV LMP1 NFkB – inhibitors of Epstein-Barr LMP1-induced NF-kappaB reporter. LMP1-induced NF-kappaB luciferase reporter cells, luminescence. inhibition, % at 12.5 µM. 350,000 tested, 0.69% active. AID 504558; in the data active = inhibition above about 41%;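 note: 0% = neutral control wells and 100% = reference inhibitor control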
* = called active by the depositor; x = no result shown.

SMILES	TROY NFkB inh	PAX8 inh HTS	EWS-Fli block	LGR2 inh	TWEAK-Fn14 inh	EBV LMP1 NFkB
COc1ccc(CN(C)C[C@H]2OCCCC[C@H](C)Oc3ccc(NC(=O)CCCN(C)C)cc3C(=O)N([C@H](C)CO)C[C@H]2C)cc1	x	-21	16	0	x	x
COC(=O)c1cc(C(=O)N2CCN(c3ccccc3OC)CC2)cc([N+](=O)[O-])c1	20	47	55*	25	-1	9
C[C@@H]1CN([C@@H](C)CO)C(=O)c2cc(C#CC(C)(C)O)cnc2O[C@@H]1CN(C)Cc1cccc(F)c1	x	-8	8	-3	x	x
C[C@H](CO)N1C[C@H](C)[C@@H](CN(C)Cc2ccc(-c3ccccc3)cc2)Oc2ccc(NC(=O)c3ccncc3)cc2CC1=O	x	32	26	19	x	x
Cc1nnc(NC(=O)c2sc3ccccc3c2Cl)s1	-21	-30	x	x	46	23
COc1ccc([Si](C)(C)[C@@H]2[C@@H](CCO)O[C@]3(C(=O)N(Cc4cccc(N5CCOC5=O)c4)c4ccccc43)[C@H]2C)cc1	x	102*	42	x	x	x
C=CC(=O)N1C/C(=C/c2ccccc2)C(=O)/C(=C\c2ccccc2)C1	73*	80*	72*	100*	105*	85*
CC1(C(=O)NCc2ccco2)Cc2c(-c3ccc(C(N)=O)cc3)ccnc2O1 (stereo unspecified)	1	18	47	19	23	x
C[C@]12c3[nH]c4ccccc4c3CCN1C(=O)C(CC(=O)NCCc1ccccn1)C[C@@H]2C(=O)N1CCCCC1 (stereo partly specified)	-2	6	-5	-8	-2	5
C[C@@H]1CN([C@H](C)CO)C(=O)c2cc(Br)cnc2O[C@H]1CN(C)S(=O)(=O)c1ccccc1	x	x	-10	-4	x	x
CCC[C@H](CN[C@@H](CNC)[C@H](C)CC)NCCc1cc(C(F)(F)F)cc(C(F)(F)F)c1	-7	97*	52*	63*	-72	-17
O=C(C[C@@H]1CC[C@@H]2[C@H](COC[C@H](O)CN2C(=O)c2ccccc2)O1)Nc1ccc(-c2ccccc2)cc1	x	-5	-5	-10	x	x
N#Cc1ccc(CSc2nnc(Cc3cccs3)n2Cc2ccco2)cc1	x	x	x	x	76*	-7
Cc1c(N=Nc2c(-c3ccc([N+](=O)[O-])cc3)[nH]n(C(N)=S)c2=O)cccc1[N+](=O)[O-]	47	22	35	35	70*	33
CO[C@H]1CC[C@H]2CCN(C)C(=O)[C@@H](C)[C@H](OC)CN(C)C(=O)c3cc(C#N)ccc3OC[C@H]1O2	x	1	1	-9	x	x
O=C(C[C@H]1C=C[C@H](NC(=O)C2CCOCC2)[C@@H](CO)O1)Nc1nccs1	x	10	0	10	x	x
CO[C@H]1CN(C)C(=O)c2ccc(NC(=O)Nc3ccc(C(F)(F)F)cc3)cc2OC[C@H](C)NC[C@@H]1C	x	x	11	3	x	x
C[C@@H]1CCCCO[C@@H](CN(C)C(=O)C2CCCCC2)[C@H](C)CN([C@H](C)CO)C(=O)c2cc(NC(=O)Nc3ccc4c(c3)OCO4)ccc2O1	x	x	16	-2	x	x
Cc1ccc(-c2nc(C)sc2CC(=O)OCC(=O)Nc2cccc([N+](=O)[O-])c2)cc1	17	109*	-4	-3	-1	-7
Cc1noc(/C=C/c2ccco2)c1S(=O)(=O)N1CCC(C(=O)NC(C)c2ccccc2)CC1 (stereo unspecified)	-5	94*	5	9	14	1
COc1ccc(C(=O)Nn2c(SCC(=O)NCc3ccco3)nc3ccccc3c2=O)cc1	80*	x	x	x	88*	50*
Fc1cccc(Cl)c1CSc1ncn[nH]1	78*	-26	x	x	-11	-6
O=C(Nc1ccc2c(c1)OCCO2)c1ccc(Br)c(S(=O)(=O)N2CCOCC2)c1	61*	x	x	x	82*	22
O=C(Nc1ccccc1F)N1C[C@@H]2[C@H](c3ccccc31)[C@H](CO)N2C(=O)c1ccc(F)cc1	x	-60	-44	-4	x	x
CC(/C=C1\SC(=O)N(CCCC(=O)O)C1=O)=C\c1ccccc1	87*	33	x	1	104*	72*
Nn1cnnc1SCC(=O)Nc1ccc(C2CCCCC2)cc1	-65	x	x	x	-31	-1
CN(C)C(=O)C[C@H]1CC[C@@H]2[C@H](COC[C@H](O)CN2C(=O)C2CCCC2)O1	x	-20	-2	-19	x	x
Cc1cc(C)nc(SCc2ccc(C(=O)N/N=C/c3cccc(O)c3O)cc2)n1	1	68*	x	11	5	52*
Clc1ccc(/C=C/c2nc3ccccc3[nH]2)cc1	16	6	x	x	81*	19
CCN(CC)c1nc(Oc2ccc(C(=O)NN)cc2)nc(Oc2ccc(C(=O)NN)cc2)n1	53*	13	1	16	-25	4
